Growth data for 13 compounds are collected here from PubChem BioAssay (NCI).

Among the test systems are SR leukemia; RPMI-8226 leukemia; OVCAR-8 ovarian; OVCAR-5 ovarian; OVCAR-4 ovarian; SK-OV-3 ovarian; IGROV1 ovarian; OVCAR-3 ovarian; HS 578T breast; NCI/ADR-RES ovarian.
Assay in all cases: NCI-60 one-dose screen, 48 h (100 = growth as untreated, 0 = no growth, -100 = all killed)
What all share (settings): 10 µM unless noted

Each structure is given as a SMILES string. “And” between values parts separate entries of the source, which are not always exact repeats. Identical values can stand only once. Compounds without any hit were thinned out: in the full panel of roughly 83,000, 20% have a hit.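 Each cell line was grown in a 96-well plate and treated with one concentration of compound for 48 hours. Values below 10 were considered active.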 A number with no mark means an inactive call. The source made the active and inactive calls.

Consider `COc1ccc(N2CCN(S(=O)(=O)c3oc(-c4ccccc4)nc3C#N)CC2)cc1`, for which the growth in the test with SR leukemia is 6.1% (active); with RPMI-8226 leukemia, 41.4%; with OVCAR-8 ovarian, 60.2%; with OVCAR-5 ovarian, 95.2%; in the test on OVCAR-4 ovarian, 86.7%; in the test on SK-OV-3 ovarian it was 113%. The growth was 54.6% in the test with IGROV1 ovarian, 73.3% with OVCAR-3 ovarian, 104% in the test on HS 578T breast and 91% with NCI/ADR-RES ovarian.
With `COCCn1cc(-c2nc(-c3cn(CCOC)c4ncccc34)cs2)c2ccccc21`, the growth was 102% in the test with SR leukemia; 45.2% in the test on RPMI-8226 leukemia; 97.7% with OVCAR-8 ovarian; 46% with OVCAR-5 ovarian; 23.1% with OVCAR-4 ovarian; 63.3% with SK-OV-3 ovarian. For the same compound, the growth with IGROV1 ovarian was 36.7%; with OVCAR-3 ovarian, 17.2%; with HS 578T breast it was 86.7%; in the test on NCI/ADR-RES ovarian, 95.2%.
Consider `CN(C)CC1(C)Cc2ccsc2C1O` (stereo not given), for which the growth was 102% and 83.2% with SR leukemia; 106% and 98.8% in the test on RPMI-8226 leukemia; 110% and 105% with OVCAR-8 ovarian; 101% and 105% with OVCAR-5 ovarian; 113% and 100% in the test on OVCAR-4 ovarian; 109% and 104% in the test on SK-OV-3 ovarian. The growth in the test on IGROV1 ovarian was 123% and 110%; with OVCAR-3 ovarian, 127% and 105%; in the test with HS 578T breast, 129%; in the test on NCI/ADR-RES ovarian, 106% and 103%.
Consider `COc1ccc(-c2ccc(-c3ccc(C(=N)N)cn3)s2)cc1Cl`, for which the growth in the test on SR leukemia is 0.301% (active); with RPMI-8226 leukemia it was -41.6% (active); in the test on OVCAR-8 ovarian, -50.5% (active); with OVCAR-5 ovarian, -95.5% (active); in the test on OVCAR-4 ovarian, -82.8% (active); in the test with SK-OV-3 ovarian, 100%. Also, the growth in the test with IGROV1 ovarian was -83% (active); in the test on OVCAR-3 ovarian it was -38.1% (active); in the test on HS 578T breast it was -68.5% (active); in the test with NCI/ADR-RES ovarian, 0.998% (active).
In the case of `NCCOCCOc1ccccc1`, the growth is 101% with SR leukemia; 88.7% in the test on RPMI-8226 leukemia; 107% in the test on OVCAR-8 ovarian; 104% with OVCAR-5 ovarian; 98% with OVCAR-4 ovarian; 112% in the test on SK-OV-3 ovarian. Further, the growth was 103% in the test on IGROV1 ovarian, 106% with OVCAR-3 ovarian, 115% with HS 578T breast and 102% in the test on NCI/ADR-RES ovarian.
For `N#CC(Cc1cccc2ccccc12)c1cc2ccccc2[nH]1` (stereo not given), the growth was 99.2% in the test with SR leukemia; 72.3% in the test on RPMI-8226 leukemia; 87.7% in the test with OVCAR-8 ovarian; 89% in the test with OVCAR-5 ovarian; 95.1% in the test on OVCAR-4 ovarian; 84.1% with SK-OV-3 ovarian. Also, the growth is 86.4% with IGROV1 ovarian, 89.7% in the test on OVCAR-3 ovarian, 89.7% with HS 578T breast and 87.2% with NCI/ADR-RES ovarian.
With `N#Cc1c(-c2cccc(F)c2)cc(-c2cccnc2)[nH]c1=O`, the growth in the test on SR leukemia is 91.3%; in the test on RPMI-8226 leukemia, 98.8%; in the test on OVCAR-8 ovarian, 100%; in the test on OVCAR-5 ovarian, 98.9%; in the test with OVCAR-4 ovarian it was 113%; with SK-OV-3 ovarian, 99.6%. Further, the growth is 110% in the test with IGROV1 ovarian, 108% in the test with OVCAR-3 ovarian, 104% with HS 578T breast and 105% with NCI/ADR-RES ovarian.
As for `O=C1C(c2c[nH]c3ccccc23)=C(c2coc3cc(Br)ccc23)C(=O)N1O`, the growth with SR leukemia was 90.5%; with RPMI-8226 leukemia, 89.8%; in the test with OVCAR-8 ovarian it was 106%; with OVCAR-5 ovarian, 105%; in the test on OVCAR-4 ovarian it was 115%; with SK-OV-3 ovarian it was 98.8%. In addition, the growth is 85.2% in the test on IGROV1 ovarian, 102% with OVCAR-3 ovarian, 94.5% in the test on HS 578T breast and 105% in the test on NCI/ADR-RES ovarian.
`O=C(CCCOc1ccc(Br)cc1)Nc1ncc(Cc2ccc(F)cc2)s1`: the growth was 22.6% in the test with SR leukemia; 77.6% with RPMI-8226 leukemia; 91.5% with OVCAR-8 ovarian; 79.4% in the test on OVCAR-5 ovarian; 68.7% in the test with OVCAR-4 ovarian; 81.7% in the test on SK-OV-3 ovarian. The growth was 78.5% in the test on IGROV1 ovarian, 81% with OVCAR-3 ovarian, 74.3% with HS 578T breast and 73.6% in the test with NCI/ADR-RES ovarian.
For `COc1ccc(/C=N/C2=C(C#N)C(c3ccccc3)c3c(ccc4ccccc34)O2)cc1` (stereo not given), the growth in the test with SR leukemia was 17.5%; in the test on RPMI-8226 leukemia, -2.96% (active); in the test with OVCAR-8 ovarian, 37.6%; in the test with OVCAR-5 ovarian, 48.8%; in the test on OVCAR-4 ovarian, 52.3%; in the test on SK-OV-3 ovarian, 45.3%. Further, the growth in the test with IGROV1 ovarian was 23.5%; in the test with OVCAR-3 ovarian, -11% (active); with HS 578T breast it was 17.5%; with NCI/ADR-RES ovarian, 10.3%.
As for `O=C1C(Nc2ccc(Cl)cc2)=C(I)C(=O)c2ncccc21`, the growth with SR leukemia was 4.45% (active); in the test with RPMI-8226 leukemia, -2.24% (active); with OVCAR-8 ovarian it was -65.1% (active); in the test with OVCAR-5 ovarian it was 60.4%; in the test on OVCAR-4 ovarian it was -91.4% (active); in the test with SK-OV-3 ovarian, 83.3%. Moreover, the growth in the test with IGROV1 ovarian is -76.2% (active); in the test on OVCAR-3 ovarian it was -88.3% (active); in the test with HS 578T breast it was 39.9%; in the test on NCI/ADR-RES ovarian it was -0.0242% (active).
As for `Cc1c(C(C)(C)O)cn2ncnc(Oc3ccc(NC(=O)Nc4ccc(Cl)c(C(F)(F)F)c4)cc3)c12`, the growth is -3.12% (active) with SR leukemia; 37% with RPMI-8226 leukemia; 49.1% in the test with OVCAR-8 ovarian; 100% with OVCAR-5 ovarian; 21% in the test on OVCAR-4 ovarian; 83.9% in the test with SK-OV-3 ovarian. Also, the growth in the test on IGROV1 ovarian is 37.6%; in the test with OVCAR-3 ovarian, 26.2%; with HS 578T breast it was 49.4%; in the test with NCI/ADR-RES ovarian, 64%.
Turning to `COc1ccc(Oc2nc(Nc3ccc(N4CCOCC4)cc3)ncc2NC(=O)c2cc(OC)cc(OC)c2)cc1`, the growth in the test with SR leukemia is 34.7%; with RPMI-8226 leukemia it was 53.2%; with OVCAR-8 ovarian it was 92.1%; with OVCAR-5 ovarian, 123%; in the test with OVCAR-4 ovarian it was 81.3%; in the test on SK-OV-3 ovarian it was 102%. For the same compound, the growth with IGROV1 ovarian is 83.8%; in the test with OVCAR-3 ovarian, 83.5%; in the test with HS 578T breast, 76.7%; with NCI/ADR-RES ovarian, 81.6%.
